# Article PMC5540273 (PLoS ONE, 2017)
# Assays:
# Settings in all cases: concentration: 1 μM,replicates: in singlicate; n = 1
# RIOK1 = test system: RIOK1
# RIOK2 = test system: RIOK2
# RIOK3 = test system: RIOK3
# RIPK1 = test system: RIPK1
# RIPK2 = test system: RIPK2
# RIPK4 = test system: RIPK4
# RIPK5 = test system: RIPK5
# ROCK1 = test system: ROCK1
# ROCK2 = test system: ROCK2
# ROS1 = test system: ROS1
# 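Further: KINOMEscan kinase panel screen.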
Compound,%Inh (RIOK1) [%],%Inh (RIOK2) [%],%Inh (RIOK3) [%],%Inh (RIPK1) [%],%Inh (RIPK2) [%],%Inh (RIPK4) [%],%Inh (RIPK5) [%],%Inh (ROCK1) [%],%Inh (ROCK2) [%],%Inh (ROS1) [%]
Cn1ccc2ncnc(Oc3ccc(NC(=O)Nc4cncc(C(F)(F)F)c4)c(Cl)c3)c21,0,29,19,0,9,0,0,0,0,0
CCN1CCN(CCCC(=O)Nc2n[nH]c3nc(-c4ccc(O)cc4)c(Br)cc23)CC1 [SB-731579],39,0,9,0,0,27,0,10,0,8
Cc1ccn2nc(-c3ccc(F)cc3)c(-c3ccncc3)c2c1.Cl [GW457859],23,0,23,1,41,6,0,12,20,0
Cl.Cl.NC[C@H](CC1CCCCC1)NC(=O)c1ccc(-c2ccnc3[nH]ccc23)s1 [GSK1581428],100,45,90.1,0,0,0,0,100,98.9,26
CS(=O)(=O)c1cccc(CNc2nc(Nc3ccc4c(c3)[C@@H]3C[C@@H]4CNC3=O)ncc2C(F)(F)F)c1,76,0,67,0,0,77,75,0,0,86
Cc1ccc(C(=O)Nc2ccc(Oc3ccc4nc(NC(=O)C5CC5)cn4c3)c(F)c2)c(=O)n1-c1ccccc1,0,0,9,99.9,12,0,0,0,0,0
O=C(NCC1CC1)c1ccc(-c2cc(C(=O)NC3CC3)ccc2F)cc1 [GW810445],1,0,0,0,0,0,0,58,9,0
COc1ccc(Nc2nccc(N3CCC(NC(=O)c4cccc(C#N)c4)C3)n2)cc1 (stereo not shown) [GSK1379730],34,0,5,0,0,0,0,25,14,23
Cl.Nc1n[nH]c2cc(-c3ccccn3)ccc12 [GSK2189892],47,0,24,0,0,4,6,0,5,12
O=C(Nc1n[nH]c2cc(-c3ccco3)ccc12)C1CC1 [SB-737447],81,10,79,13,0,36,3,0,0,2
NC(=O)c1ccc(-c2cc3ncnc(SCC(=O)O)c3s2)cc1,0,0,19,0,18,3,0,0,0,0
c1ccc(Oc2ccc(Nc3ccnc4ccc(-c5ccccn5)cc34)cc2)cc1 [GW407034],16,5,0,0,95.7,16,31,11,0,10
C[C@@H](Oc1cc(-n2cnc3ccc(-c4ccncc4)cc32)sc1C(N)=O)c1ccccc1Cl [GSK483724],93,70,73,40,26,0,3,23,19,42
Cc1ccc(Nc2ccnc(Nc3ccc4c(c3)CS(=O)(=O)C4)n2)cc1O.Cl [GW579362],99.8,66,95.7,25,93.6,98.6,89,48,50,81
COC(=O)Nc1nc2cc(Oc3ccc(NC(=O)Nc4cc(C(F)(F)F)ccc4Cl)cc3)ccc2[nH]1.Cl [GW697465],0,2,0,41,43,1,0,26,24,42
Cc1ccc2c(-c3ccnc(Nc4ccc(C(F)(F)F)cc4)n3)cnn2n1 [GW819776],17,84,22,29,17,10,27,54,0,41
Cn1ccc2ncnc(Oc3ccc(NC(=O)Nc4ccnc(C(F)(F)F)c4)c(Cl)c3)c21,0,19,6,0,0,0,0,17,0,0
CN(c1cccc(CNc2nc(Nc3ccc4c(c3)CC(=O)N4)ncc2C(F)(F)F)c1)S(C)(=O)=O,78,19,70,3,0,0,16,0,17,89
Cn1ccc2ncnc(Oc3ccc(NC(=O)Nc4cc(C(C)(C)C)on4)c(Cl)c3)c21,2,29,1,15,83,12,11,3,0,46
COC(=O)c1cccc(NC(=O)NC2CCN(c3ccnc(NCc4ccc(F)cc4)n3)CC2)c1 [GSK1379860],22,0,6,0,0,5,0,25,19,8
CCOC(=O)N1CCC(n2cnc(-c3ccc(F)cc3)c2-c2ccnc(N)n2)CC1 [SB-219952],51,24,35,18,34,64,5,45,12,15
NC(=O)Nc1sc(-c2ccc(F)cc2)cc1C(N)=O [GW789449],99.4,37,98.5,0,0,79,69,14,0,0
CCn1c(-c2nonc2N)nc2cncc(CNC3CCNCC3)c21.Cl [SB-747651],30,0,6,0,5,19,0,–,–,0
CCNCC(Cc1ccccc1)NC(=O)c1cc(Br)c(-c2ccnc3[nH]ccc23)s1.Cl.Cl (stereo not shown) [GSK1383280],61,61,72,0,0,20,32,99.8,99.6,44
COC(=O)c1cccc(NC(=O)NC2CCN(c3ccnc(Nc4cc(OC)c(OC)c(OC)c4)n3)C2)c1 (stereo not shown) [GSK1379767],70,0,67,23,24,26,0,24,20,30
CNC(=O)c1ccccc1Nc1nc(Nc2cccc(CS(C)(=O)=O)c2)ncc1C.O=CO [GSK1520489],97.9,89,91.8,21,30,98,65,89,75,90
CC(=O)Nc1nc2cnc(Nc3cc(NC(=O)c4cccc(CC(C)(C)C#N)c4)ccc3C)nc2s1,0,22,0,0,0,25,0,19,0,6
Cn1ccc2ncnc(Oc3ccc(NC(=O)Nc4cnn(C(C)(C)C)c4)c(Cl)c3)c21,4,29,0,12,40,0,0,6,0,0
Cc1cccc(-c2nc(Nc3ccncc3)c3sccc3n2)n1 [GW869641],35,42,28,0,62,42,25,27,38,21
CC(C(=O)NC1CCN(c2ccnc(Nc3ccc(F)cc3)n2)C1)c1ccc(Cl)cc1 (stereo not shown) [GSK1379713],35,0,0,6,0,0,0,27,10,53
